The list is not random: actives were taken first. Their share in the collection is about 0.45%.
FMDV Renilla – Primary qHTS Assay for Foot and Mouth Disease Virus Antivirals against NCGC Sytravon and CBC Compound Libraries: Renilla Luciferase Signal | FMDV replicon cells, Renilla luciferase signal | Potency, µM (highest dose often 57.5 µM), for inactives: top-dose activity change, negative = inhibition, most hits filed as inhibitors | 120,000 compounds, 0.32% hits | AID 1745857, 2022; note: nearly all actives have a fitted effect of over 55% in size
FMDV antiviral – Primary qHTS Assay for Foot and Mouth Disease Virus Antivirals against NCGC Sytravon and CBC Compound Libraries: Firefly Luciferase Signal; FMDV antiviral cell assay, firefly luciferase signal; Potency, µM (doses to about 57.5 µM), for inactives: at the highest dose activity change, negative = inhibition, actives largely listed as inhibitors; 120,000 compounds, 0.23% hits; note: nearly all actives have a fitted effect of over 60% in size
Starred values were filed as active, the others as inactive; [ ] = remark or other dose. Calls come from the whole dose curve. % is set by controls: 0 for no effect and ±100 for the full control effect; potency is the fitted concentration of half-maximal effect.

What do the screens show for `CCCOc1ccc(C(=O)Nc2ccc(NC(=O)c3ccc(Br)cc3)cc2)cc1`?
FMDV Renilla: -7.7%; FMDV antiviral: 6.8%

What do the screens show for `O=C(Nc1nc2ccccc2s1)NC1CC(=O)N(c2ccc(F)cc2)C1` (stereo not drawn)?
FMDV Renilla: 3.8%; FMDV antiviral: 39.0%

How did Cc1ccc(C)c(-c2csc(Nc3ccc(S(N)(=O)=O)cc3)n2)c1 do in these assays?
FMDV Renilla: 17.8µM*; FMDV antiviral: inconclusive

How did COC(=O)C1=CNC=C(C(=O)OC)C1c1ccccc1F do in these assays?
FMDV Renilla: 47.9%; FMDV antiviral: 0.0%

Results for O=C(Nc1ccc(N2CCN(Cc3ccccc3)CC2)cc1)c1cnc2ccccc2n1 ?
FMDV Renilla: 7.94µM*; FMDV antiviral: inconclusive

How did CCOC(=O)c1ccc(N2CCN(c3cc(C)ccc3C)CC2)c(NC(=O)Nc2ccc(Cl)cc2)c1 do in these assays?
FMDV Renilla: -5.9%; FMDV antiviral: -5.1%

What do the screens show for `COc1ccccc1CNC(=O)CS(=O)Cc1nc(-c2ccccc2C)oc1C` (stereo not drawn)?
FMDV Renilla: 5.2%; FMDV antiviral: 4.2%

Results for Cc1cccc(NC(=O)CC2(C(=O)O)CCCCC2)c1C ?
FMDV Renilla: 9.0%; FMDV antiviral: 3.3%

What do the screens show for `Cc1ccc(C)c(-c2cc(C(=O)N3CCOCC3)c3ccccc3n2)c1`?
FMDV Renilla: 18.1%; FMDV antiviral: 5.8%

How did Cc1nccc(CNC(=O)c2ccc3ncsc3c2)n1 do in these assays?
FMDV Renilla: 1.6%; FMDV antiviral: 1.7%

Results for CC(C)(C)c1cc(-c2nc3ccccc3[nH]2)n[nH]1 ?
FMDV Renilla: 7.9%; FMDV antiviral: 2.82µM*

How did O=C(O)c1ccccc1C(=O)/C=C/c1ccc(Cl)cc1 do in these assays?
FMDV Renilla: 28.2µM*; FMDV antiviral: 57.4%

What do the screens show for `CCCCNC(=O)c1cc2n(n1)CCCN(Cc1ccc(C)cc1)C2=O`?
FMDV Renilla: 34.4%; FMDV antiviral: 2.7%

Results for Cc1c(Oc2ccc(C#N)c(C#N)c2)cccc1Oc1ccc(C#N)c(C#N)c1 ?
FMDV Renilla: 2.51µM*; FMDV antiviral: 2.24µM*

Results for CS(=O)(=O)N1CCc2cc(C(=O)c3cc4cc(Br)ccc4o3)ccc21 ?
FMDV Renilla: 1.7%; FMDV antiviral: 20µM*

How did Cc1ccc(NC(=O)Cc2ccc(-n3c(C)nc4cccnc43)cc2)c(Cl)c1 do in these assays?
FMDV Renilla: 10µM*; FMDV antiviral: 14.1µM*

What do the screens show for `Cc1ccc(-c2nc(SCC(=O)N3CCCC3c3ccc4c(c3)OCCO4)n[nH]2)cc1` (stereo not drawn)?
FMDV Renilla: 20µM*; FMDV antiviral: inconclusive

Results for COc1ccc(NC(=O)c2ccc(Cl)cc2)c2cccnc12 ?
FMDV Renilla: -12.0%; FMDV antiviral: 42.5%

Results for CCONC(=O)c1cc2c(s1)CCC(C(C)(C)C)C2 (stereo not drawn) ?
FMDV Renilla: -3.5%; FMDV antiviral: 100.5%

Results for COc1cc(OC)c(NC(=O)C(CC(C)C)N2Cc3ccccc3C2=O)cc1Cl (stereo not drawn) ?
FMDV Renilla: 73.4%; FMDV antiviral: -6.7%

What do the screens show for `O=C(Nc1nc(-c2ccc(Cl)cc2)cs1)c1ccc(CN2CCOCC2)cc1`?
FMDV Renilla: inconclusive; FMDV antiviral: 14.1µM*

Results for CCc1noc(C(C)N2CCN(c3oc(-c4ccco4)nc3C#N)CC2)n1 (stereo not drawn) ?
FMDV Renilla: 16.2%; FMDV antiviral: 3.3%

How did CCN(CC)C(=O)c1ccccc1NS(=O)(=O)C(F)(F)F do in these assays?
FMDV Renilla: 14.8%; FMDV antiviral: -6.0%

How did C(#CCN1CCN(CC#CCOCc2ccccc2)CC1)COCc1ccccc1 do in these assays?
FMDV Renilla: -3.5%; FMDV antiviral: -6.6%

Results for Cn1nc(-c2ccc(N3CCOCC3)c(NC(=O)c3ccc(Cl)cc3)c2)c2ccccc2c1=O ?
FMDV Renilla: -8.5%; FMDV antiviral: -6.5%

How did CCCCN(CC)C(=O)C1CCCN(c2ncnc3onc(C)c23)C1 (stereo not drawn) do in these assays?
FMDV Renilla: inconclusive; FMDV antiviral: -27.6%

How did CNc1nc2c(c(=O)n(C)c(=O)n2C)n1CC(O)COc1ccc(C)cc1 (stereo not drawn) do in these assays?
FMDV Renilla: 11.2µM*; FMDV antiviral: inconclusive

How did Cc1nsc(N)c1C#N do in these assays?
FMDV Renilla: 19.1%; FMDV antiviral: 28.7%

What do the screens show for `O=C(CCCc1c[nH]c2ccccc12)Nc1cccc2cnccc12`?
FMDV Renilla: 11.2µM*; FMDV antiviral: inconclusive

Results for CN(C)CCCNC(=O)c1cc(-c2ccccc2)nc2ccccc12 ?
FMDV Renilla: -13.6%; FMDV antiviral: -10.6%

What do the screens show for `COCCn1c(SCc2nc(-c3cccc(C(F)(F)F)c3)no2)nc2ccsc2c1=O`?
FMDV Renilla: -14.8%; FMDV antiviral: -15.8%

How did Cn1ncc(C(=O)NCc2cccs2)c1-n1cccc1 do in these assays?
FMDV Renilla: -1.8%; FMDV antiviral: 4.6%

How did Cc1ccc(-n2ncc(C(=O)NCc3ccc4c(c3)OCO4)c2C2CCN(C(=O)OC(C)(C)C)CC2)c(C)c1 do in these assays?
FMDV Renilla: 21.0%; FMDV antiviral: -21.1%

How did O=[N+]([O-])c1ccccc1/C=N/Nc1ccc(S(=O)(=O)Nc2ccc(Cl)cc2)cc1[N+](=O)[O-] do in these assays?
FMDV Renilla: 181.0%; FMDV antiviral: -11.2%

How did CC(OC(=O)c1ccc2c(c1)NC(=O)CS2)C(=O)c1ccccc1 (stereo not drawn) do in these assays?
FMDV Renilla: 14.1%; FMDV antiviral: 84.1%

What do the screens show for `Cn1cnnc1-c1cccc(NC(=O)Cc2cccc(F)c2)c1`?
FMDV Renilla: 57.5%; FMDV antiviral: 7.9%

How did CCOCCCNC(=O)C(c1ccc(OC)cc1)N(Cc1ccc2c(c1)OCO2)C(=O)c1ccccc1O (stereo not drawn) do in these assays?
FMDV Renilla: 174.6%; FMDV antiviral: 2.0%

Results for O=C(Nc1nc(-c2ccc(Cl)cc2Cl)cs1)C1CCN(C(=O)c2ccco2)CC1 ?
FMDV Renilla: 35.5µM*; FMDV antiviral: inconclusive

Results for Cc1ccc(N2CCN(C(=O)c3nn(C)c4c3CSc3ccccc3-4)CC2C)cc1 (stereo not drawn) ?
FMDV Renilla: -10.8%; FMDV antiviral: -11.4%

What do the screens show for `CN1CCN(c2ccc(NC(=O)c3cnc4ccccc4n3)cc2)CC1`?
FMDV Renilla: -11.1%; FMDV antiviral: 128.2%

How did CC(NC(=O)c1ccc(C(C)(C)C)cc1)C(=O)NC(Cc1ccc(O)cc1)C(=O)O (stereo not drawn) do in these assays?
FMDV Renilla: -0.7%[1.06 µM]; FMDV antiviral: 32.6%

How did Cc1ccccc1OCC(=O)Nc1ccc2nc(SCCOc3ccccc3)sc2c1 do in these assays?
FMDV Renilla: -1.4%; FMDV antiviral: -11.1%

How did O=C(c1cccs1)c1cn(CCOc2ccccc2F)c2ccccc12 do in these assays?
FMDV Renilla: 7.1%; FMDV antiviral: 21.3%

Results for CN(C)c1ccc(CNC(=O)CN2C(=O)CSc3ccc(S(=O)(=O)N4CCCC4)cc32)cc1 ?
FMDV Renilla: 20.7%; FMDV antiviral: -18.0%

How did CN1CCN(c2ccc(C#N)cc2)CC1 do in these assays?
FMDV Renilla: 13.0%[1.06 µM]; FMDV antiviral: 2.82µM*

Results for CC(=O)c1c(C)[nH]c(C(=O)C(C)N(C)Cc2cccc(F)c2)c1C (stereo not drawn) ?
FMDV Renilla: 3.98µM*; FMDV antiviral: inconclusive

Results for Cc1cccc(C)c1NC(=O)CCS(=O)(=O)c1ccc2c(c1)n(C)c(=O)c(=O)n2C ?
FMDV Renilla: -14.0%; FMDV antiviral: 0.0%
